In PubChem BioAssay (EPA / NIEHS):
Inconclusive results are not listed. Activity calls are given as the source filed them. Rule for the calls, unless noted: active = hit-call score of the fitted dose curve at least 0.9, where 1 is the maximum; inconclusive = response in the unintended direction; inactive = score below 0.9.

How the values were obtained:
[1] = ATG_M_06_TRANS: Attagene TRANS-FACTORIAL HepG2 Assay for M06 Transcription Factor (Internal Marker) (AID 2282983); conditions: HepG2 Attagene TRANS M06 internal marker reporter;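 note: reporter transcript level by RT-PCR then capillary electrophoresis fluorescence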
Summary of the method: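 After a 24 h chemical treatment of transfected HepG2, RNA underwent DNase I treatment, reverse transcription and reporter-specific PCR; labelled, HpaI-digested products were sized by capillary electrophoresis. Signal increase relative to DMSO defined activity.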

[2] = ATG_M_32_TRANS: Attagene TRANS-FACTORIAL HepG2 Assay for M32 Transcription Factor (Internal Marker) (AID 2282984); conditions: HepG2 Attagene TRANS M32 internal marker reporter;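 note: transcript level of a background control reporter unit measured by RT-PCR and capillary electrophoresis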
Summary of the method: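 Measures reporter mRNA induction in human HepG2 liver cells after 24 h chemical treatment. Transcripts from transiently transfected GAL4-UAS reporter units are amplified, fluorescently labelled and sized by capillary electrophoresis; gain of signal relative to DMSO.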

[3] = biological target: Transcriptional activator Myb (Homo sapiens) (UniProt P10242); experiment: ATG_Myb_CIS: Attagene CIS-FACTORIAL HepG2 Assay for human Myeloblastosis (Myb) Proto-Oncogene Transcription Factor (AID 2282986; active = hit-call score of the fitted dose curve at least 0.9, where 1 is the maximum; inactive = score below 0.9); conditions: HepG2 Attagene CIS-FACTORIAL Myb reporter transcription; actives raise or lower the signal
Summary of the method: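 Transiently transfected HepG2 cells, treated 24 h. Reporter mRNA quantified by RT-PCR/capillary electrophoresis; bidirectional fit relative to DMSO.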

[4] = biological target: Nuclear respiratory factor 1 (Homo sapiens) (UniProt Q16656); experiment: ATG_NRF1_CIS: Attagene CIS-FACTORIAL HepG2 Assay for human Nuclear Respiratory Factor 1 (NRF1) Orphan Gene (AID 2282987; active = hit-call score of the fitted dose curve at least 0.9, where 1 is the maximum; inactive = score below 0.9); conditions: HepG2 NRF1 cis-element reporter, Attagene multiplex; actives raise or lower the signal
Summary of the method: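 Cells (HepG2, transient MRTU transfection) are exposed to compound for 24 h, then RNA isolated and reporter mRNA amplified and fluorescently labelled. Fragments are separated by capillary electrophoresis; signal change is fitted bidirectionally relative to DMSO.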

[5] = biological target: Hepatocyte nuclear factor 4-alpha (Homo sapiens) (UniProt P41235); experiment: ATG_HNF4a_TRANS: Attagene TRANS-FACTORIAL HepG2 Assay for human Hepatocyte Nuclear Factor 4 alpha (HNF4a) (AID 2282982); conditions: HepG2 HNF4a transactivation reporter, mRNA readout
Summary of the method: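 Readout is fluorescent reporter-transcript fragments resolved by capillary electrophoresis after RT-PCR from HepG2 cells dosed for 24 h. Cells carried transfected GAL4-UAS reporter constructs measuring exogenous NR-GAL4 chimera activity; DMSO served as baseline.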

[6] = biological target: Nuclear receptor subfamily 4 group A member 2 (Homo sapiens) (UniProt P43354); experiment: ATG_NURR1_TRANS: Attagene TRANS-FACTORIAL HepG2 Assay for human Nuclear Receptor Related Protein 1 (NURR1) (AID 2282985); conditions: HepG2 Attagene TRANS reporter, mRNA readout
Summary of the method: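 Transient transfection of HepG2, human liver cells, with multiple GAL4-UAS reporter transcription units. Cells dosed 24 h, RNA isolated, reverse-transcribed, PCR-amplified, FAM-labelled, HpaI-digested, sized by capillary electrophoresis. DMSO served as negative control.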

Measured: outcome

Transcriptional activator Myb (Homo sapiens), sequence (P10242 whole entry, looked up): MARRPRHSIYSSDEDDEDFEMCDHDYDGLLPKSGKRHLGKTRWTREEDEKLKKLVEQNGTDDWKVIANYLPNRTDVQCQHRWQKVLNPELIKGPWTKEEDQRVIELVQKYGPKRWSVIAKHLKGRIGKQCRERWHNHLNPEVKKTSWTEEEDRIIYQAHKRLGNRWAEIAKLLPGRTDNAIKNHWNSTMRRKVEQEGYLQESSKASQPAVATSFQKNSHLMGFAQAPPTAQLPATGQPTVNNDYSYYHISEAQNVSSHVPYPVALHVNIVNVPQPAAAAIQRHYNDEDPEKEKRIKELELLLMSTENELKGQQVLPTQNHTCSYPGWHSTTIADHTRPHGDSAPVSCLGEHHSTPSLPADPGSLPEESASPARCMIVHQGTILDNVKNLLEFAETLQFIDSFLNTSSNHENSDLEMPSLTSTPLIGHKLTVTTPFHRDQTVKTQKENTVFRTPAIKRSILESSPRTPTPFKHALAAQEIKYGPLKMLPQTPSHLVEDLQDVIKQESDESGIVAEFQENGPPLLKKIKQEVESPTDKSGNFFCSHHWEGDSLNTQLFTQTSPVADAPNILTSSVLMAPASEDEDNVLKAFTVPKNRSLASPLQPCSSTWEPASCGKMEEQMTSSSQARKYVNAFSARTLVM
Hepatocyte nuclear factor 4-alpha (Homo sapiens), sequence (P41235 whole entry, looked up, the tested form may be a part): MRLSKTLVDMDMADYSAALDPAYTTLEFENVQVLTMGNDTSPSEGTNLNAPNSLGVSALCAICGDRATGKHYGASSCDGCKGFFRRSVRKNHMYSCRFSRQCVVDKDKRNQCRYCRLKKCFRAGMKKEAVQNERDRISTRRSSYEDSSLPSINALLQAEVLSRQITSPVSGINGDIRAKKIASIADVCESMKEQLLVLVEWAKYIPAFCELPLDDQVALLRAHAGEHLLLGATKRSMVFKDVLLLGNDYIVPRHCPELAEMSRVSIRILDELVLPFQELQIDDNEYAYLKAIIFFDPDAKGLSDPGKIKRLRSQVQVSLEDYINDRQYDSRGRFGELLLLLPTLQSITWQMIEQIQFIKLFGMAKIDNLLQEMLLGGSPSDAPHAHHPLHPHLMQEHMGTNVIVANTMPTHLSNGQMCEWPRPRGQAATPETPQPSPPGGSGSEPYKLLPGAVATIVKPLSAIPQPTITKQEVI
Nuclear receptor subfamily 4 group A member 2 (Homo sapiens), sequence (P43354 whole entry, looked up, the tested form may be a part): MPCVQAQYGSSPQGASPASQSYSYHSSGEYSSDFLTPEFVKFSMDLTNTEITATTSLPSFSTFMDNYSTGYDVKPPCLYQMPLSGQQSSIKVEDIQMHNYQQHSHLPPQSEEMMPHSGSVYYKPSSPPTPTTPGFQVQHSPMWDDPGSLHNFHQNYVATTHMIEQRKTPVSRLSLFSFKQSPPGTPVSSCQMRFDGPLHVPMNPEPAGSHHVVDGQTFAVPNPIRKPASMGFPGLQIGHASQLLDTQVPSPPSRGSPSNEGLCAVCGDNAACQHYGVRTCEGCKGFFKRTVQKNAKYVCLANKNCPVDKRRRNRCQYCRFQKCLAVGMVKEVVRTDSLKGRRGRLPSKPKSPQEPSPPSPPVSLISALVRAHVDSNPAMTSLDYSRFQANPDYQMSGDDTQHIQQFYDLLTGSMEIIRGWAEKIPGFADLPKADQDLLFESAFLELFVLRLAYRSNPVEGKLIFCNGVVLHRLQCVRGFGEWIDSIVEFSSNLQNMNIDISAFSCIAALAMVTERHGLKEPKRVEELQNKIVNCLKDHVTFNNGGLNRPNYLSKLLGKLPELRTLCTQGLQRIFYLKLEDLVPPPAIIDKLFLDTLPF
Nuclear respiratory factor 1 (Homo sapiens), sequence (Q16656 whole entry, looked up, the tested form may be a part): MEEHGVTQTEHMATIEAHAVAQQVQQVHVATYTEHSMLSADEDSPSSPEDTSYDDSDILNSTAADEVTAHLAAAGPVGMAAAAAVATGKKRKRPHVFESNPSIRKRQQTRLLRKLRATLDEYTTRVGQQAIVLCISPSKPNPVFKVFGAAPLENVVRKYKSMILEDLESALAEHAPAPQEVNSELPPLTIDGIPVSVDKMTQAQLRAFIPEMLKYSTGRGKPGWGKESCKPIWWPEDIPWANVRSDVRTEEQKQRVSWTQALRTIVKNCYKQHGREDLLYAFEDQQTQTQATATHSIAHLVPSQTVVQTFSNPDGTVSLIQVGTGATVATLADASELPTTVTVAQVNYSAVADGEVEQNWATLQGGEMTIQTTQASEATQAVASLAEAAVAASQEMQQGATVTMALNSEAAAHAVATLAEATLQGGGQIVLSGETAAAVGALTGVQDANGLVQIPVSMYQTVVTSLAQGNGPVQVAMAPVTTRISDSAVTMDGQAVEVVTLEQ

Clc1sc(Cl)c(Cl)c1Cl
inactive: [1] | [2] | [3] | [4]

O=[N+]([O-])c1cc(C(F)(F)F)ccc1Cl
not listed: [6]
inactive: all other assays above

CCCCCNCCCCC
inactive: [5] | [1] | [3] | [4]

CC(=O)C(=O)O
inactive: [5] | [1] | [3] | [4]

O=C(O)CCCCC1CCSS1 (stereo not given)
not listed: [2]
inactive: all other assays above

CNCCCC12CCC(c3ccccc31)c1ccccc12
inactive: [5] | [1] | [3] | [4]

CC(C)[C@@H]1CC[C@@H](C)CC1=O
inactive: [5] | [3] | [4]

CCCCN
inactive: [5] | [6] | [3] | [4]

CC1(C)OC[C@@H]2O[C@@]3(C(=O)O)OC(C)(C)O[C@H]3[C@@H]2O1
inactive: [1] | [3] | [4]

CC(C)(C)C(=O)c1ccccc1
inactive: [5] | [1] | [3] | [4]

NCCCCCCN
not listed: [1]
inactive: all other assays above

CCCC(=O)OCCC(C)CCC=C(C)C (stereo not given)
not listed: [6]
inactive: all other assays above

CNCCO
not listed: [2]
inactive: all other assays above

COC(C(=O)O)c1ccccc1 (stereo not given)
inactive: [5] | [1] | [3] | [4]

O=S(=O)(O)NC1CCCCC1
inactive: [5] | [3] | [4]

CC(=O)Nc1ccccc1O
inactive: [1] | [6] | [3] | [4]

CC1(CO)CN(c2ccccc2)NC1=O (stereo not given)
not listed: [5]
inactive: all other assays above

O=C1CCc2ccccc2O1
not listed: [2]
inactive: all other assays above

CO[Si](CCCn1c(=O)n(CCC[Si](OC)(OC)OC)c(=O)n(CCC[Si](OC)(OC)OC)c1=O)(OC)OC
not listed: [6]
inactive: all other assays above

O=C[C@H](O)[C@H](O)[C@H](O)CO
inactive: [1] | [6] | [3] | [4]

CCCCCCCCCCC(CO)CCCCCCCC (stereo not given)
inactive: [2] | [6] | [3] | [4]

CCOc1ccccc1OCC
not listed: [2]
inactive: all other assays above

CC1(C)C(=O)N(Br)C(=O)N1Cl
inactive: [5] | [2] | [3] | [4]

CCCCCCCCCCCCCCCC(=O)O
not listed: [5]
inactive: all other assays above

CCC(C(=O)NC(N)=O)c1ccccc1 (stereo not given)
inactive: [1] | [2] | [3] | [4]

NCCCN1CCOCC1
inactive: [1] | [6] | [3] | [4]

C=C[Si](OCC)(OCC)OCC
inactive: [1] | [2] | [3] | [4]
